Measurements from PubChem BioAssay AID1159580 (chemical genetic matrix, 2015).
Screen size: about 5,500 compounds; about 2,000 (36%) were called active. Another 18% or so got no clear call; they are omitted. No stated cut-off is given here; in the data, active means normalized growth mostly below about 0.91 (no sharp cut-off); inconclusive means no clear call, values can overlap the other calls; inactive means mostly above about 0.92. This is one part of the list.

Experiment: chemical genetic growth profiling, strain panel (AID 1159580);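 further: tested at 20 µM; growth read once vehicle control cultures reached saturation at 30 °C; 1 = growth at the plate median or of vehicle wells; lower values mean less growth of the strain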
Conditions: growth OD

Measured: normalized growth

CCCNC1CCc2nc(N)sc2C1 (stereo unspecified)
inactive: S. cerevisiae deletion strains, locus YAL013W, strain DEP1, active compounds read low 1.01 | S. cerevisiae deletion strains, locus YBR021W, strain FUR4, active compounds read low 1.02 | S. cerevisiae deletion strains, locus YBR229C, strain ROT2, active compounds read low 1.01 | S. cerevisiae deletion strains, locus YCL029C, strain bik1, active compounds read low 0.997 | S. cerevisiae deletion strains, locus YDL035C, strain GPR1, active compounds read low 1.02 | S. cerevisiae deletion strains, locus YDL074C, strain BRE1, active compounds read low 1.04 | S. cerevisiae deletion strains, locus YDL101C, strain DUN1, active compounds read low 1.01 | S. cerevisiae deletion strains, locus YDL134C, strain PPH21, active compounds read low 1.01 | S. cerevisiae deletion strains, locus YDL185W, strain tfp1, active compounds read low 1.01 | S. cerevisiae deletion strains, locus YDL192W, strain arf1, active compounds read low 1 | S. cerevisiae deletion strains, locus YDR101C, strain arx1, active compounds read low 0.988 | S. cerevisiae deletion strains, locus YDR150W, strain NUM1, active compounds read low 1.01 | S. cerevisiae deletion strains, locus YDR162C, strain NBP2, active compounds read low 1.01 | S. cerevisiae deletion strains, locus YDR318W, strain mcm21, active compounds read low 1 | S. cerevisiae deletion strains, locus YDR388W, active compounds read low 0.994 | S. cerevisiae deletion strains, locus YDR502C, strain sam2, active compounds read low 0.995 | S. cerevisiae deletion strains, locus YEL061C, strain CIN8, active compounds read low 1.01 | S. cerevisiae deletion strains, locus YER110C, active compounds read low 0.99 | S. cerevisiae deletion strains, locus YER155C, strain BEM2, active compounds read low 0.983 | S. cerevisiae deletion strains, locus YER167W, strain BCK2, active compounds read low 1.01 | S. cerevisiae deletion strains, locus YGL078C, strain dbp3, active compounds read low 1.01 | S. cerevisiae deletion strains, locus YGL086W, strain mad1, active compounds read low 0.994 | S. cerevisiae deletion strains, locus YGL248W, strain PDE1, active compounds read low 1.01 | S. cerevisiae deletion strains, locus YGR078C, strain PAC10, active compounds read low 1.03 | S. cerevisiae deletion strains, locus YGR135W, strain pre9, active compounds read low 1 | S. cerevisiae deletion strains, locus YGR229C, strain SMI1, active compounds read low 1.03 | S. cerevisiae deletion strains, locus YGR252W, strain gcn5, active compounds read low 1.03 | S. cerevisiae deletion strains, locus YHR030C, strain SLT2, active compounds read low 1.01 | S. cerevisiae deletion strains, locus YHR079C, strain IRE1 (second series), active compounds read low 0.995 | S. cerevisiae deletion strains, locus YHR094C, strain hxt1, active compounds read low 1 | S. cerevisiae deletion strains, locus YHR129C, strain ARP1, active compounds read low 1.01 | S. cerevisiae deletion strains, locus YHR200W, strain rpn10, active compounds read low 1 | S. cerevisiae deletion strains, locus YIL066C, strain RNR3, active compounds read low 1.02 | S. cerevisiae deletion strains, locus YIL073C, strain SPO22, active compounds read low 1.03 | S. cerevisiae deletion strains, locus YIL125W, strain kgd1, active compounds read low 1 | S. cerevisiae deletion strains, locus YIR030C, strain dcg1, active compounds read low 0.998 | S. cerevisiae deletion strains, locus YJL095W, strain BCK1, active compounds read low 1.02 | S. cerevisiae deletion strains, locus YJL134W, strain LCB3, active compounds read low 1.01 | S. cerevisiae deletion strains, locus YJL168C, strain set2, active compounds read low 1 | S. cerevisiae deletion strains, locus YJL187C, strain SWE1 (second series), active compounds read low 1.01 | S. cerevisiae deletion strains, locus YJR043C, strain POL32, active compounds read low 1 | S. cerevisiae deletion strains, locus YJR075W, strain HOC1, active compounds read low 1 | S. cerevisiae deletion strains, locus YKL009W, strain mrt4, active compounds read low 1.02 | S. cerevisiae deletion strains, locus YKL068W, active compounds read low 1.01 | S. cerevisiae deletion strains, locus YKL085W, strain MDH1 (second series), active compounds read low 1.01 | S. cerevisiae deletion strains, locus YKL085W, strain MDH1, active compounds read low 1.01 | S. cerevisiae deletion strains, locus YKL190W, strain CNB1, active compounds read low 1.02 | S. cerevisiae deletion strains, locus YKR001C, strain vps1, active compounds read low 1.01 | S. cerevisiae deletion strains, locus YLR039C, strain RIC1, active compounds read low 1.05 | S. cerevisiae deletion strains, locus YLR058C, strain SHM2, active compounds read low 1.01 | S. cerevisiae deletion strains, locus YLR102C, strain apc9, active compounds read low 0.997 | S. cerevisiae deletion strains, locus YLR262C, strain YPT6, active compounds read low 1.06 | S. cerevisiae deletion strains, locus YLR268W, strain sec22, active compounds read low 0.992 | S. cerevisiae deletion strains, locus YLR330W, strain CHS5, active compounds read low 1.01 | S. cerevisiae deletion strains, locus YLR342W, strain FKS1 (second series), active compounds read low 1.02 | S. cerevisiae deletion strains, locus YLR371W, strain rom2, active compounds read low 1 | S. cerevisiae deletion strains, locus YLR418C, strain cdc73, active compounds read low 1.01 | S. cerevisiae deletion strains, locus YML016C, strain PPZ1, active compounds read low 1 | S. cerevisiae deletion strains, locus YML032C, strain rad52, active compounds read low 0.992 | S. cerevisiae deletion strains, locus YML124C, strain tub3, active compounds read low 1 | S. cerevisiae deletion strains, locus YMR078C, strain ctf18, active compounds read low 0.999 | S. cerevisiae deletion strains, locus YMR223W, strain ubp8, active compounds read low 1.01 | S. cerevisiae deletion strains, locus YMR263W, strain SAP30, active compounds read low 1.01 | S. cerevisiae deletion strains, locus YMR307W, strain GAS1, active compounds read low 0.995 | S. cerevisiae deletion strains, locus YNL067W, strain RPL9B, active compounds read low 1.01 | S. cerevisiae deletion strains, locus YNL128W, strain TEP1, active compounds read low 1.02 | S. cerevisiae deletion strains, locus YNL153C, strain GIM3, active compounds read low 1 | S. cerevisiae deletion strains, locus YNL233W, strain BNI4, active compounds read low 1.01 | S. cerevisiae deletion strains, locus YNL250W, strain rad50, active compounds read low 0.996 | S. cerevisiae deletion strains, locus YNL271C, strain bni1, active compounds read low 0.993 | S. cerevisiae deletion strains, locus YNL298W, strain CLA4, active compounds read low 1.03 | S. cerevisiae deletion strains, locus YNL307C, strain MCK1, active compounds read low 0.995 | S. cerevisiae deletion strains, locus YNL322C, strain KRE1, active compounds read low 1.01 | S. cerevisiae deletion strains, locus YNR052C, strain pop2, active compounds read low 1 | S. cerevisiae deletion strains, locus YOL006C, strain TOP1, active compounds read low 1.03 | S. cerevisiae deletion strains, locus YOL012C, strain htz1 1.08 | S. cerevisiae deletion strains, locus YOL147C, strain pex11, active compounds read low 0.995 | S. cerevisiae deletion strains, locus YOR061W, strain CKA2, active compounds read low 1.01 | S. cerevisiae deletion strains, locus YOR069W, strain VPS5, active compounds read low 1.01 | S. cerevisiae deletion strains, locus YOR136W, strain idh2, active compounds read low 1 | S. cerevisiae deletion strains, locus YOR144C, strain elg1, active compounds read low 1.01 | S. cerevisiae deletion strains, locus YOR184W, strain ser1, active compounds read low 1.02 | S. cerevisiae deletion strains, locus YOR316C, strain cot1, active compounds read low 1 | S. cerevisiae deletion strains, locus YPL055C, strain LGE1, active compounds read low 1.06 | S. cerevisiae deletion strains, locus YPL241C, strain CIN2, active compounds read low 1.01 | S. cerevisiae deletion strains, locus YPR119W, strain clb2, active compounds read low 1.01 | S. cerevisiae deletion strains, locus YPR141C, strain kar3, active compounds read low 0.996 | S. cerevisiae deletion strains, locus YPR163C, strain tif3, active compounds read low 0.993 | S. cerevisiae deletion strains, locus YPR167C, strain met16, active compounds read low 1.01 | S. cerevisiae deletion strains, strain wtn01, active compounds read low 0.989 | S. cerevisiae strains, strain wild type, active compounds read low 1.01
